KB-3-1 cytotox = kills parental KB-3-1 adenocarcinoma cells; 400,000 compounds, 1.4% hits; Potency, µM (highest dose often 46.1 µM), usual class: cytotoxic; KB-3-1 viability, CellTiter-Glo ATP luminescence, 72 h; note: % is set by controls: 0 for no effect and ±100 for the full control effect; nearly all actives have a fitted effect of over 60% in size
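Screening of KB-3-1 cells (DMEM, 10% FBS, phenol-red free) ran from lowest to highest compound concentration; after 72 h at 37 °C viability was read luminescently and curves fitted.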
MCF10A rereplic = DNA re-replication induction in MCF 10a cells; MCF 10A DNA re-replication, Hoechst nuclear intensity, 48 h; Potency, µM (titrated, usually from 46.1 µM), for inactives: at the top dose activity, positive = re-replication, hits mostly activators; 350,000 compounds, 2.9% hits; AID 624296; note: % of control where 0% means no effect; nearly all actives have a fitted effect of over 50% in size
KB-V1 MDR tox = KB-V1 MDR subline cytotoxicity; KB-V1 MDR cells viability, CellTiter-Glo, 72 h; Potency, µM (top dose mostly 46.1 µM), actives largely listed as cytotoxic; 400,000 compounds, 3.4% hits; note: % is set by controls: 0 for no effect and ±100 for the full control effect; nearly all actives have a fitted effect of over 60% in size
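KB-V1, DMEM (no phenol red) + 10% FBS; cpd pin-transferred, titration series; 72 h, 37 degrees C; CellTiter-Glo, luminescence. Data normalized, curve-fit.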
ELG1 repair inh = inhibitors of ELG1-dependent DNA repair in HEK293T cells; AID 504467; 330,000 compounds, 2.3% hits; HEK293T ELG1-luciferase reporter, luminescence, 16 h; DNA damage induced by 5-fluorouridine; Potency, µM (series often up to 46.1 µM), for inactives: at the highest dose activity change, negative = inhibition, actives largely listed as inhibitors; note: % is set by controls: 0 for no effect and ±100 for the full control effect; nearly all actives have a fitted effect of over 55% in size
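HEK293T cells expressing luciferase-tagged ELG1 (2,000/well) received 5-Fluorouridine plus compound or DMSO for 16 hr at 37 °C. Luciferase was read by ONE-Glo luminescence after 30 min at room temperature.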
SW480 rereplic = DNA re-replication induction in SW480 cells; SW480 DNA re-replication, Hoechst DNA content imaging, 48 h; Potency, µM (highest dose often 46.1 µM), for the others: at the top dose re-replication activation, most hits filed as activators; 340,000 compounds, 1.8% hits; AID 624297; note: % of control where 0% means no effect; nearly all actives have a fitted effect of over 55% in size
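Readout is total intensity of Hoechst-stained nuclei, excited at 405 nm and collected at 500-530 nm. Compound treatment lasted 48 hr at 37 C in 5% CO2 before staining.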
An asterisk follows results filed as active; i = inactive; ? = inconclusive; . = not tested or not shown; [ ] = dose if it differs, or a comment. Sampled rows, rich in hits. Any-hit rate of the full collection: about 8.1%. Calls come from the whole dose curve; as a rule, active = well fitted curve in the direction sought with a large enough effect; inconclusive = small, poorly fitted or top-dose-only effect, or another doubt; inactive = no such curve, though single readings can be large; an effect the other way counts as inactive or inconclusive. Potency is the fitted concentration of half-maximal effect.

SMILES | KB-3-1 cytotox | MCF10A rereplic | KB-V1 MDR tox | ELG1 repair inh | SW480 rereplic
CCN(CC)CCNc1ncnc2c1[nH]c1ccc(OC)cc12 | . | . | . | -5% | .
Cc1ccc(N(Cc2ccccc2)C(=O)c2cccc(F)c2)cc1 | i | 0% | i | 1% | 7%
CC/C(=N/NC(=O)c1ccc(Br)o1)c1ccc(Cl)cc1 | i | 1% | 15µM* | 20% | -107%
Cc1c(NC(=O)/C(C#N)=C/c2ccc(-c3cccc(Cl)c3)o2)c(=O)n(-c2ccccc2)n1C | ? | ? | 9.2µM* | ? | ?
Cc1ccccc1OCC(=O)Nc1ccc2c(c1)n(C)c(=O)n2C | i | 5% | 13µM* | 2% | -20%[1.84 µM]
Cc1ccc(NC(=O)C2CCC(CNC(=O)[C@@H]3Cc4ccccc4CN3)CC2)cc1 (stereo partly drawn) | i | 3% | i | 9% | 2%
Cc1nnc(SCC(=O)Nc2cccc(S(N)(=O)=O)c2)n1-c1ccccc1 | i | 3% | i | 9% | 0%
COc1ccc(OC)c(/C=C/c2cc3ccccc3cn2)c1 | 5.2µM* | . | i | . | .
CC(C)c1nc(Nc2nc3ccccc3o2)nc2c1CCCC2 | i | . | i | . | .
O=C(Nc1ccc(Cl)c(Cl)c1)Nc1ccon1 | 12µM* | 12µM* | 7.3µM* | ? | 10µM*
O=C(Nc1cc(SCCO)cc([N+](=O)[O-])c1)c1ccc(Br)o1 | ? | 17% | 21µM* | ? | -6%
COc1ccc(C(C)(O)c2nc(-c3cccc(C(F)(F)F)c3)cs2)cc1 (stereo not drawn) | i | . | i | . | .
COc1ccc(CCNc2ncnc3cc(OC)c(OC)cc23)cc1OC | i | 10% | 21µM* | 8.2µM* | ?
Cc1cc(CN(C)C(=O)c2ccc3nc(Cc4ccccc4F)oc3c2)on1 | i | 13% | ? | -1% | 5%
Cc1cc(C)nc(NC(N)=NCCc2ccccc2)n1 | 5.2µM* | 18µM* | i | . | 16µM*
Cc1nn(C)c2c1c(C(F)(F)F)cc(=O)n2Cc1ccc(Br)cc1F | i | . | i | . | .
Cc1ccc(NC(=O)Cn2nc(C)c(S(=O)(=O)N(C)C)c2C)cc1C | i | 5% | 23µM* | -12% | 1%
Cn1nnnc1Sc1ncnc2scc(-c3cccc(Br)c3)c12 | 7.3µM* | ? | 18µM* | 13µM* | ?
CCOC(=O)/C(C#N)=C1/C=CN(Cc2ccccc2)C=N1 | i | 12% | 13µM* | 15% | 0%
CC(C)(C)S(=O)(=O)c1nc2ccccc2s1 | i | 19% | i | 16% | 1%
CC(C)c1csc(CN2CCC(CO)(Cc3cccc(F)c3)CC2)n1 | ? | ? | ? | -17% | -1%
COc1ccccc1N(C)S(=O)(=O)c1ccc(C(=O)NC2CCCCC2)cc1 | i | 15% | i | 23µM* | -3%
CC(C)c1ccc(NC(=O)Nc2cnccn2)cc1 | 4.1µM* | 4.1µM* | ? | ? | ?
COCCCNC(=O)C[C@H]1C[C@H](C(=O)N2CCCCC2)[C@@]2(CCc3ccccc3)c3[nH]c4cc(-c5ccco5)ccc4c3CCN2C1=O | i | -16% | i | ? | ?
COc1cc2nc(Cl)nc(N3CCN(C)CC3)c2cc1OC | . | . | . | 6% | .
SMILES | KB-3-1 cytotox | MCF10A rereplic | KB-V1 MDR tox | ELG1 repair inh | SW480 rereplic
COc1ccc(CCNC(=O)CCN2C(=O)c3ccccc3C2=O)cc1OC | . | . | . | -2% | .
COCCN1C[C@@H](CO)O[C@@H](n2cnc3c(NC4CCCC4)ncnc32)C1 | i | . | ? | . | .
COC(=O)c1ccc(NC(=O)CSC2=Nc3ccccc3C3CC=NN23)cc1 (stereo not drawn) | i | -1% | 16µM* | ? | -5%
CCOC(=O)CN(C(=O)Cn1nnc(-c2ccc(C)cc2)n1)C(CC)C(=O)NC1CCCC1 (stereo not drawn) | i | 1% | 4.1µM* | ? | 1%
Cc1c(C(=O)OC/C(O)=C(\C#N)c2nc3ccccc3[nH]2)oc2ccccc12 | i | 15µM* | i | 13% | ?
COc1cc2c(cc1OC)C(COc1ccccc1OC)N(C(C)=O)CC2 (stereo not drawn) | i | 11% | i | -18% | -9%
Clc1ccccc1Cn1nnc2c(N3CCOCC3)nc(C3CC3)nc21 | i | -3% | 3.7µM* | -13% | -7%
COc1ccc(OC)c2[nH]c(=O)c(CCNC(=O)c3ccc(S(=O)(=O)N4CCCC4)cc3)cc12 | i | ? | 18µM* | ? | 0%
CCOc1ccccc1NC(=O)c1ccc(OCC(=O)N2CCOCC2)c(OC)c1 | i | 1% | i | 7% | -1%
C#CCNc1cc(-c2ccccc2)nc2ncnn12 | ? | -6% | ? | 6% | -15%
O=C(O)CCCC(=O)N1CCN(c2nc(-c3ccccc3Cl)c3cc(Br)ccc3n2)CC1 | i | ? | i | -1% | -13%
Cn1c(=O)c2c(nc(Sc3ncccn3)n2Cc2ccc(Cl)cc2)n(C)c1=O | i | 7% | i | 16µM* | -1%
CC1=CC(=O)C=C(C)C1=NOC(=O)/C=C\c1ccccc1 | i | ? | i | 7% | 5.8µM*
O=S(=O)(Nc1ccc(-c2csc(-c3ccccc3)n2)cc1)c1ccc(F)cc1 | ? | 16µM* | ? | 21% | 12%

Bioassay records from PubChem BioAssay.
